Several values for one entry are separate records, joined by “and”; a condition that tells them apart may be missing. Equal entries are not always repeated. About 83,000 compounds went through this panel and 20% of them were active in at least one assay; those are over-represented in the sample as a whole.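 Results are percent growth after 48 hours of single-concentration exposure. 100 means growth as in untreated cells, lower positive values show inhibition; negative values down to -100 show cell death.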 Activity calls are given as the source filed them. The calls were made as follows: active = growth percent below 10; inactive = the rest.
Legend:
Assay in all cases: NCI-60 one-dose screen, 48 h (100 = growth as untreated, 0 = no growth, -100 = all killed)
Conditions in all cases: 10 µM unless noted
SK-MEL-2 melanoma = system: SK-MEL-2 melanoma
EKVX NSCLC = system: EKVX NSCLC
SN12C renal = system: SN12C renal
UO-31 renal = system: UO-31 renal
ACHN renal = system: ACHN renal
CAKI-1 renal = system: CAKI-1 renal
A498 renal = system: A498 renal
CCRF-CEM leukemia = system: CCRF-CEM leukemia
MOLT-4 leukemia = system: MOLT-4 leukemia
TK-10 renal = system: TK-10 renal

Measured: growth

C=C[C@]1(C)C=C2CC[C@@H]3C(C)(C)C(=O)CC[C@@]3(C)[C@@H]2CC1
inactive: SK-MEL-2 melanoma 106% | EKVX NSCLC 101% | SN12C renal 99% | UO-31 renal 17.9% | ACHN renal 106% | CAKI-1 renal 84% | A498 renal 90.6% | CCRF-CEM leukemia 101% | MOLT-4 leukemia 109%

CCOC(=O)CC1CSC(c2cccc(Cl)c2)=N1 (stereo not drawn)
inactive: SK-MEL-2 melanoma 109% | EKVX NSCLC 100% | SN12C renal 106% | UO-31 renal 96.4% | ACHN renal 109% | CAKI-1 renal 97.8% | A498 renal 81.9% | CCRF-CEM leukemia 102% | MOLT-4 leukemia 95%

O=C(CCCOc1ccc(Br)cc1)Nc1ncc(Cc2ccc(F)cc2)s1
inactive: SK-MEL-2 melanoma 93.3% | EKVX NSCLC 77% | SN12C renal 82.7% | UO-31 renal 62.6% | ACHN renal 72.9% | CAKI-1 renal 37% | A498 renal 76.7% | CCRF-CEM leukemia 64.4% | MOLT-4 leukemia 73.8%

N#Cc1cc(-c2ccnc(Nc3ccc(NC(=O)CCl)cc3)n2)ccc1N1CCCC1
active: SK-MEL-2 melanoma -39.9% | SN12C renal -39.4% | UO-31 renal -71.9% | ACHN renal -24.6% | CAKI-1 renal -40.4% | CCRF-CEM leukemia 0.0905% | MOLT-4 leukemia -7.09%
inactive: EKVX NSCLC 12% | A498 renal 16.1%

Clc1nccc2c(-c3csc(-c4c[nH]c5ccc(Br)cc45)n3)c[nH]c12
inactive: SK-MEL-2 melanoma 48.7% | EKVX NSCLC 42.5% | SN12C renal 54% | CAKI-1 renal 32.9% | CCRF-CEM leukemia 20.1% | MOLT-4 leukemia 22%
active: UO-31 renal 9.83% | ACHN renal 6.55% | A498 renal -1.69%

COc1ccc(C2Nc3nc(SC)nc(N)c3N=C3c4ccccc4CCC32)cc1 (stereo not drawn)
inactive: SK-MEL-2 melanoma 107% | EKVX NSCLC 58.5% | SN12C renal 109% | UO-31 renal 73.3% | ACHN renal 103% | CAKI-1 renal 85.6% | A498 renal 48.8% | CCRF-CEM leukemia 47.8% | MOLT-4 leukemia 69.7%

O=C(/C=C/C12c3ccccc3C(c3ccccc31)C1C(=O)NC(=O)C12)c1ccncc1 (stereo not drawn)
inactive: SK-MEL-2 melanoma 46.6% | EKVX NSCLC 80.6% | UO-31 renal 26.5% | ACHN renal 23.7% | CAKI-1 renal 43.9% | A498 renal 87.4%
active: SN12C renal 7.85% | CCRF-CEM leukemia -12.7% | MOLT-4 leukemia 1.28%

O=C(O)C1C2CCC1C(O)C2 (stereo not drawn)
inactive: SK-MEL-2 melanoma 97.7% and 95.5% | EKVX NSCLC 110% | SN12C renal 104% and 102% | UO-31 renal 81.6% and 82% | ACHN renal 106% and 104% | CAKI-1 renal 100% and 98.3% | A498 renal 116% and 113% | CCRF-CEM leukemia 101% and 93.9% | MOLT-4 leukemia 93.6% and 93.5%

COc1ccc(/C=N/C2=C(C#N)C(c3ccccc3)c3c(ccc4ccccc34)O2)cc1 (stereo not drawn)
active: A498 renal -6.08%
inactive: SK-MEL-2 melanoma 49.7% | EKVX NSCLC 32.7% | SN12C renal 48% | UO-31 renal 37.5% | ACHN renal 35.3% | CAKI-1 renal 13.9% | CCRF-CEM leukemia 15.2% | MOLT-4 leukemia 27.3%

COc1ccc(-c2cc(-c3cccnc3)nc3sc4c(Cl)nnnc4c23)cc1OC
inactive: SK-MEL-2 melanoma 98.3% | EKVX NSCLC 111% | SN12C renal 92.9% | UO-31 renal 76.3% | ACHN renal 87.4% | CAKI-1 renal 101% | A498 renal 88.1% | CCRF-CEM leukemia 33.6% | MOLT-4 leukemia 49.1%

O=[N+]([O-])c1cc(C(F)(F)F)ccc1Sc1ccc(C(F)(F)F)cc1[N+](=O)[O-]
inactive: SK-MEL-2 melanoma 73.3% | EKVX NSCLC 87% | SN12C renal 72.8% | UO-31 renal 77.3% | ACHN renal 86.6% | CAKI-1 renal 44.7% | A498 renal 87% | CCRF-CEM leukemia 14.5%
active: MOLT-4 leukemia 9.53%

Cn1ccnc1CN1CCSC(C(=O)Nc2ccccc2)C1 (stereo not drawn)
inactive: SK-MEL-2 melanoma 102% | EKVX NSCLC 106% | SN12C renal 91.4% | UO-31 renal 89.2% | ACHN renal 93.2% | CAKI-1 renal 89.2% | A498 renal 97% | CCRF-CEM leukemia 80.9% | MOLT-4 leukemia 94.3%

O=C(NNc1ccccc1)c1ccccc1
inactive: SK-MEL-2 melanoma 81.5% and 49.8% | SN12C renal 84.5% and 80% | UO-31 renal 51.1% | TK-10 renal 65.3% | ACHN renal 57% and 38.5% | CAKI-1 renal 22.7% | A498 renal 118% and 103% | CCRF-CEM leukemia 56.8% and 49.8% | MOLT-4 leukemia 54.4% and 41.3%

COc1c(O)c(O)cc2c3c(oc12)CC(c1ccc2c(c1)OCO2)CC3=O (stereo not drawn)
inactive: SK-MEL-2 melanoma 69.6% | EKVX NSCLC 65.2% | SN12C renal 82.2% | UO-31 renal 44.7% | ACHN renal 29.7% | CAKI-1 renal 72% | A498 renal 97.9% | CCRF-CEM leukemia 56.7% | MOLT-4 leukemia 43.5%

O=C1CCc2c(sc3[nH]c(=S)n(Cc4ccc(Cl)cc4)c(=O)c23)C1
active: SK-MEL-2 melanoma -20.9% | EKVX NSCLC -2.48% | SN12C renal 5.94% | UO-31 renal -6.54% | ACHN renal 6.08% | CAKI-1 renal 3.79% | A498 renal -2.71% | CCRF-CEM leukemia -9.46%
inactive: MOLT-4 leukemia 18%

O=C(/C=C/c1cccs1)Nc1ncc(Cc2ccc(Cl)c(Cl)c2)s1
inactive: SK-MEL-2 melanoma 77.1% | EKVX NSCLC 57.8% | SN12C renal 79.8% | UO-31 renal 49.6% | ACHN renal 36.4% | CAKI-1 renal 23.8% | A498 renal 57.1% | CCRF-CEM leukemia 68% | MOLT-4 leukemia 51.4%

COc1ccc(-c2c[nH]c(C(=O)O)c2-c2cc(OC)c(OC)c(OC)c2)cc1
inactive: SK-MEL-2 melanoma 49.2% | EKVX NSCLC 63.3% | SN12C renal 43.9% | UO-31 renal 31.9% | ACHN renal 38.4% | CAKI-1 renal 29.8% | CCRF-CEM leukemia 42.2% | MOLT-4 leukemia 56.4%
active: A498 renal -14.5%

N=C(N)SCc1c2ccccc2c(CSC(=N)N)c2ccccc12
active: CCRF-CEM leukemia 6.24% | MOLT-4 leukemia -5.95%
inactive: SK-MEL-2 melanoma 79.2% | EKVX NSCLC 76.5% | SN12C renal 53.7% | UO-31 renal 80.8% | ACHN renal 51.2% | CAKI-1 renal 61.7% | A498 renal 89.9%

c1cc(NCCCCN2CCOCC2)c2ccc3c(ccc4c(NCCN5CCOCC5)ccnc43)c2n1
inactive: SK-MEL-2 melanoma 99.2% | EKVX NSCLC 94.8% | SN12C renal 64.8% | UO-31 renal 64.7% | ACHN renal 60.2% | CAKI-1 renal 64.2% | A498 renal 86.1% | CCRF-CEM leukemia 36.9% | MOLT-4 leukemia 43.2%

O=Nc1ccc(NO)c2ccccc12
inactive: SK-MEL-2 melanoma 103% and 59.7% | SN12C renal 103% and 60.5% | UO-31 renal 88.7% and 65.3% | TK-10 renal 132% and 125% | ACHN renal 97.6% and 79.2% | CAKI-1 renal 83.8% and 80.3% | A498 renal 74% and 102% | CCRF-CEM leukemia 106% and 57.6% | MOLT-4 leukemia 108% and 74.1%

CC(=O)OC[C@]12CCC(C)(C)C=C1[C@H]1CC[C@@H]3[C@@]4(C)CCCNC(C)(C)[C@@H]4CC[C@@]3(C)[C@]1(C)CC2
inactive: SK-MEL-2 melanoma 90.7% | EKVX NSCLC 89.5% | SN12C renal 68.8% | UO-31 renal 91.5% | ACHN renal 99.3% | CAKI-1 renal 88.9% | A498 renal 97.9% | CCRF-CEM leukemia 39.3% | MOLT-4 leukemia 38.8%

COC1=CC(=O)C(OC)=C(O)C1=O
inactive: SK-MEL-2 melanoma 105% | EKVX NSCLC 98.1% | SN12C renal 98.2% | UO-31 renal 93.1% | ACHN renal 98.2% | CAKI-1 renal 93.9% | A498 renal 106% | CCRF-CEM leukemia 108% | MOLT-4 leukemia 107%

O=C1/C(=C/c2ccccc2[N+](=O)[O-])Cc2ccccc21
-15.6% (active) and 21.2% (inactive): TK-10 renal
inactive: SK-MEL-2 melanoma 68.4% and 80.5% | SN12C renal 20.3% and 48.5%
-18.3% (active) and 14.1% (inactive): A498 renal
-66.2% (active) and 25.9% (inactive): UO-31 renal
-1.54% (active) and 13.5% (inactive): MOLT-4 leukemia
active: ACHN renal -23.9% and -43.3% | CCRF-CEM leukemia -0.132% and 4.53%

COc1ccc(CCNC(=O)COc2cc3c(Nc4ccc(F)c(Cl)c4)ncnc3cc2OC)cc1OC
inactive: SK-MEL-2 melanoma 86.9% | EKVX NSCLC 78.2% | SN12C renal 85.2% | UO-31 renal 46.8% | ACHN renal 49% | CAKI-1 renal 46.5% | A498 renal 55.6% | CCRF-CEM leukemia 100% | MOLT-4 leukemia 93.4%

Cc1ccc(-c2nc(C#N)c(S(=O)(=O)N(C)C)o2)cc1
inactive: SK-MEL-2 melanoma 91.1% | EKVX NSCLC 106% | SN12C renal 75.2% | UO-31 renal 91.7% | CAKI-1 renal 90% | A498 renal 77%
active: ACHN renal -59.4% | CCRF-CEM leukemia -10.9% | MOLT-4 leukemia -22.8%

O=C1C(N2CCOCC2)=C(I)C(=O)c2ncccc21
inactive: SK-MEL-2 melanoma 91.1% | EKVX NSCLC 89.3% | SN12C renal 60.6% | UO-31 renal 54.3% | ACHN renal 58.7% | CAKI-1 renal 76.1% | A498 renal 102% | CCRF-CEM leukemia 62.4% | MOLT-4 leukemia 50.5%
